Bioassay records: PubChem, National Center for Advancing Translational Sciences (NCATS)
TDP1 cell CPT: qHTS for Inhibitors of human tyrosyl-DNA phosphodiesterase 1 (TDP1): qHTS in cells in presence of CPT | chicken DT40 Tdp1-/-;hTDP1 cells + 20 nM CPT, ATP luminescence, 48 h | Potency, µM (top dose mostly 46.2 µM), without a hit: at the top dose activity change, negative = growth inhibition, hits mostly inhibitors | 12% of 420,000 active | AID 686979, 2013; also: potency is read from the fitted curve at half-maximal effect; nearly all actives have a fitted effect of over 55% in size
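Chicken DT40 Tdp1-/- cells stably complemented with human TDP1 were seeded at 400 cells/well in medium containing 20 nM camptothecin, exposed to pin-transferred compounds, and grown at 37 °C for at least 48 hr. Viability was read as ATP luminescence.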
Six1-Eya2 inh: qHTS Assay for Inhibitors of the Six1/Eya2 Interaction. Homeobox protein SIX1 (Homo sapiens) + Protein phosphatase EYA2 (Homo sapiens), …. AlphaScreen GST-Six1/His-Eya2 binding, biochemical; stronger effect = lower value. activity change, % (test concentration not listed). 0.56% of 360,000 active. AID 651725, 2012; in the data active = activity change below about -65%; inconclusive = mostly about -30% to -63%
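GST-Six1 + His-Eya2 (5X stock: 250/500 nM); Tris pH 8.0, 300 mM NaCl, 0.05% BSA, 0.02% Tween 20; GSH donor/Ni acceptor beads; 1 h 37 °C dark; AlphaScreen readout.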
TDP1 inh: qHTS Assay for Inhibitors of Tyrosyl-DNA Phosphodiesterase (TDP1). recombinant TDP1, AlphaScreen DNA substrate cleavage. 0.28% of 350,000 active. Potency, µM (titrated, usually from 130 µM), without a hit: top-dose activity change, negative = inhibition, hits mostly inhibitors; also: potency is read from the fitted curve at half-maximal effect; nearly all actives have a fitted effect of over 40% in size
Target sequence (Q9NUW8 whole entry, looked up): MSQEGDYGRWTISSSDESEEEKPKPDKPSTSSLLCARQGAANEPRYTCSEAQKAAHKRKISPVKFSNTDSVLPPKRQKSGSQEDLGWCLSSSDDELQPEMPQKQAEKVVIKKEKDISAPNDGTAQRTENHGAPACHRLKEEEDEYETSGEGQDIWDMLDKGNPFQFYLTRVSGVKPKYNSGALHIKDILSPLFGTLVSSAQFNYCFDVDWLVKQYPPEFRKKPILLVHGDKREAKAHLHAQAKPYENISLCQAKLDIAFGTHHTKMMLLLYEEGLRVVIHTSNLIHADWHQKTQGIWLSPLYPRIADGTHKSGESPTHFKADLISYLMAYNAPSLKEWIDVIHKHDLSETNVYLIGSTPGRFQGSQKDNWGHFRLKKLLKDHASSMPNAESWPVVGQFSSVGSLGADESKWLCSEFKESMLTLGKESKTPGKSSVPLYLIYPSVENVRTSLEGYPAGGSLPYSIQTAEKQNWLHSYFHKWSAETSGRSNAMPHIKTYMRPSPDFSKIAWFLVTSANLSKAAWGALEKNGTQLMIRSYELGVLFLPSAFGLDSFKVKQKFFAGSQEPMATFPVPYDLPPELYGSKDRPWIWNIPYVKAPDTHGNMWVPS
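Steps: enzyme plus compound, 15 min RT; add biotin/phosphotyrosine-FITC oligonucleotide (15 nM final), react 5 min; add donor/acceptor beads (10 ug/ml final), 10 min; read AlphaScreen. Tdp1 at 1 nM final.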
CtBP-E1A blk: qHTS Assay for Inhibitors of the CtBP/E1A Interaction; CtBP / adenovirus E1A interaction (AlphaScreen); 0.49% of 340,000 active; activity change, % (concentration not given with the values); AlphaScreen GST-E1A/His-CtBP binding, 1536-well; stronger effect = lower value; in the data active = activity change below about -65%; inconclusive = mostly about -30% to -63%
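Homogeneous bead-based format: GST-tagged E1A captured on glutathione donor beads, His-tagged CtBP on nickel acceptor beads; compounds precede bead addition by 2 h at 37 °C.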
TDP1 cell noCPT: qHTS for Inhibitors of human tyrosyl-DNA phosphodiesterase 1 (TDP1): qHTS in cells in absence of CPT | DT40 Tdp1-/- hTDP1 cells, no CPT, ATP luminescence, 48 h | Potency, µM (highest dose often 46.2 µM), for the others: at the top dose activity change, negative = growth inhibition, usual class: inhibitors | 15% of 420,000 active; also: potency is read from the fitted curve at half-maximal effect; nearly all actives have a fitted effect of over 55% in size
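Compound effects on proliferation are scored in DT40 Tdp1-/-;hTDP1 cells in the absence of CPT. ATP levels (CellTiter-Glo luminescence) are recorded after a ≥48 hr, 37 °C incubation.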
IL1B secr inh: qHTS for Inhibitors of Inflammasome Signaling: IL-1-beta AlphaLISA Primary Screen | THP-1 LPS/ATP IL-1B secretion, AlphaLISA, 16 h; stronger effect = lower value | activity change, % at 57.5 µM | 4.7% of 360,000 active; in the data active = activity change below about -50%; inconclusive = mostly about -30% to -49%
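Secreted IL-1B measured by AlphaLISA bead assay after 16 h compound exposure of THP-1 cells; compounds (final up to 57.5 uM) added 1 h before LPS (250 ng/mL) and ATP (1.25 mM) stimulation; lower signal means less secretion.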
Numbers without * were called inactive; ? = inconclusive; nt = no result given. Only some compounds are listed: those with a hit (about 18% of all), similar ones and a draw of the others. Unless noted, calls follow the shape of the dose curve; as a rule, active = well fitted curve in the direction sought with a large enough effect; inconclusive = small, poorly fitted or top-dose-only effect, or another doubt; inactive = no such curve, though single readings can be large; an effect the other way counts as inactive or inconclusive. % is scaled to controls: 0 for no effect and ±100 for the full control effect.

SMILES	TDP1 cell CPT	Six1-Eya2 inh	TDP1 inh	CtBP-E1A blk	TDP1 cell noCPT	IL1B secr inh
O=C(c1ccc(COc2ccc3c(c2)CCC3)o1)N1CCN(c2ccccc2)CC1	15µM*	-25	nt	4	?	-73*
CCOC(=O)c1ccc(NC(=S)N(CCCN2CCN(C)CC2)Cc2cccs2)cc1	-28%	-1	2%	1	-14%	?
CCN(CC)C(=O)Cn1c(=O)n(Cc2ccc(F)cc2)c(=O)c2sccc21	9.2µM*	2	nt	-20	?	4
COc1ccc(C)cc1Nc1nc(C)nc2sc(C)cc12	?	7	nt	4	21µM*	22
O=S(=O)(c1cc(F)ccc1F)N1CCC2(CC1)OCCO2	-1%	12	-4%	3	13%	21
CCc1nc2c(OCCn3cccc3)cccn2c1N(C)C(=O)CC(C)C	-24%	-4	nt	-3	?	10
CCC(CC)C(=O)N(C)c1c(C)nc2c(OCc3ccccc3C(=O)OC)cccn12	?	-17	nt	-8	16µM*	21
COc1ccccc1NC(c1cccnc1)c1ccc2cccnc2c1O (stereo not given)	?	-79*	11%	-78*	?	-25
C[C@@]12C(=O)N(c3ccccc3)C(=O)N1[C@@H]1c3ccccc3OC[C@@H]1[C@H]2c1ccccc1	16µM*	-7	0%	-4	?	-6
O=C(Nc1ccc(N2CCN(C(=O)c3ccc(Cl)cc3)CC2)cc1)c1cc2ccccc2o1	?	-2	6%	0	-19%	-1
c1ccc2c(-c3csc(-c4ccncc4)n3)c[nH]c2c1	18µM*	3	2%	5	15µM*	-15
CC(C)(C)c1ccc(OCCn2c(CCNC(=O)C3CCCCC3)nc3ccccc32)cc1	11µM*	nt	1%	nt	3.2µM*	nt
Cc1cc(=O)oc2cc(OCc3ccc(C(=O)OCC(=O)NC4CCS(=O)(=O)C4)cc3)ccc12 (stereo not given)	-12%	-14	8.9µM*	4	?	3
Cc1c(-n2cc(C(=O)O)c(=O)c3cc(F)c(N4CCCC4)c(F)c32)c(=O)n(-c2ccccc2)n1C	16µM*	1	-2%	9	23µM*	-16
O=c1oc(=S)oc2c1[C@H](c1ccc(Cl)cc1)O[C@H](C1CC1)C2	-3%	1	nt	5	-14%	17
O=C(C[n+]1ccsc1)c1ccccc1	?	20	5%	7	?	14
CC(C)(C)c1cc[n+](C2=C([O-])c3ccccc3C(=O)/C2=N\S(=O)(=O)c2cccs2)cc1	2.3µM*	-1	5%	-1	4.6µM*	-88*
C[C@@H](C(=O)O)[C@H]1C[C@]1(C)[C@H](NC(=O)OCc1ccccc1)c1ccccc1	-14%	0	-1%	13	-4%	35
CC(=O)C1(C)CCC2C3C=C(C)C4=CC(=O)CCC4(C)C3CCC21C (stereo not given)	18µM*	1	nt	0	23µM*	-73*
CC(=O)C1CCC2C3CCC4=CC(=O)CCC4(C)C3CCC12C (stereo not given)	nt	nt	11%	nt	nt	nt
O=C(NCc1ccccc1)N1CCN(CCO)CC1	2%	0	nt	5	-4%	-1
CCOC(=O)c1ccccc1NC(=O)CN1C(=O)c2ccccc2S1(=O)=O	-5%	6	4%	6	-13%	21
